High-throughput results deposited in PubChem BioAssay by National Center for Advancing Translational Sciences (NCATS).
KinaseGlo FLuc: blocks Kinase-Glo luciferase, a counter-screen artifact; Q27757; Kinase-Glo luciferase, ATP luminescence, 8 min; Potency, µM (series often up to 38.3 µM), inactives show top-dose activity change, negative = inhibition, actives largely listed as inhibitors; 200,000 compounds, 0.28% hits; AID 1379; further: on the % scale 0 is the no-effect control and ±100 the full control effect; nearly all actives have a fitted effect of over 60% in size
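Substrate mix (final 50 mM imidazole pH 7.2, 50 mM KCl, 7 mM MgCl2, 10 uM ATP, 0.01% Tween 20, 0.05% BSA) plus pin-tool compound, then Kinase-Glo detection mix; 8 min ambient, luminescence read.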
Rab9 promoter act: activates the Rab9 promoter. Huh7 Rab9 promoter-luciferase reporter, luminescence, 24 h. 320,000 compounds, 2.8% hits. AID 485297. Potency, µM (titrated, usually from 9.22 µM), inactives show at the top dose activation, negative = inhibition, most hits filed as activators; further: % of control where 0% means no effect; nearly all actives have a fitted effect of over 60% in size
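Promoter activation is measured as luciferase luminescence in Huh7 cells stably transfected with a Rab9 promoter–luciferase construct, following 24 h compound exposure at 37 °C and 10 min reagent incubation at ambient temperature.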
ELG1 genotox: genotoxicity induction in ELG1-luciferase HEK293T cells; HEK293T ELG1-luciferase reporter, luminescence, 16 h; Potency, µM (series often up to 46 µM), inactives show at the top dose activity change, positive = activation, hits mostly activators; 330,000 compounds, 1.3% hits; further: % of control where 0% means no effect; nearly all actives have a fitted effect of over 60% in size
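Quantitative HTS format in 1536-well plates. HEK293T ELG1-luciferase reporter cells receive test compound and are incubated 16 hr at 37 °C, 5% CO2; ONE-Glo added, 30 min room temperature, then luminescence read.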
NPC1 promoter act: activates the NPC1 promoter; 320,000 compounds, 2.4% hits; Potency, µM (titrated, usually from 9.22 µM), without a hit: top-dose activation, hits mostly activators; Huh7 NPC1 promoter luciferase reporter, 24 h; AID 485313; further: % of control where 0% means no effect; nearly all actives have a fitted effect of over 60% in size
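NPC1 promoter–luciferase Huh7 cells; 24 h compound; luminescence.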
SMN2 splice up: SMN2 splice variant enhancement | HEK293 SMN2-luciferase splicing reporter, luminescence, 30-36 h | Potency, µM (titrated, usually from 46.1 µM), inactives show at the top dose activity change, positive = activation, hits mostly activators | 210,000 compounds, 2.8% hits | AID 1458; further: % of control where 0% means no effect; nearly all actives have a fitted effect of over 55% in size
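qHTS luciferase splicing reporter: luminescence rises when SMN2 exon 7 is included in transfected HEK293 cells. Compound exposure lasted 30-36 h at 37C, with 4.5 mM final sodium butyrate as control, followed by a ONE-Glo read.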
FLuc modulator: counter-screen for miR-21 project: firefly luciferase inhibitors or activators; P08659; purified FLuc, Km substrates, luminescence inhibition; Potency, µM (titrated, usually from 57.5 µM), inactives show top-dose activity change, negative = inhibition, usual class: inhibitors; 360,000 compounds, 6.9% hits;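 further: plate controls were vehicle for no effect and reference inhibitor for full effect; nearly all actives have a fitted effect of over 55% in size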
Target sequence (P08659 whole entry, looked up): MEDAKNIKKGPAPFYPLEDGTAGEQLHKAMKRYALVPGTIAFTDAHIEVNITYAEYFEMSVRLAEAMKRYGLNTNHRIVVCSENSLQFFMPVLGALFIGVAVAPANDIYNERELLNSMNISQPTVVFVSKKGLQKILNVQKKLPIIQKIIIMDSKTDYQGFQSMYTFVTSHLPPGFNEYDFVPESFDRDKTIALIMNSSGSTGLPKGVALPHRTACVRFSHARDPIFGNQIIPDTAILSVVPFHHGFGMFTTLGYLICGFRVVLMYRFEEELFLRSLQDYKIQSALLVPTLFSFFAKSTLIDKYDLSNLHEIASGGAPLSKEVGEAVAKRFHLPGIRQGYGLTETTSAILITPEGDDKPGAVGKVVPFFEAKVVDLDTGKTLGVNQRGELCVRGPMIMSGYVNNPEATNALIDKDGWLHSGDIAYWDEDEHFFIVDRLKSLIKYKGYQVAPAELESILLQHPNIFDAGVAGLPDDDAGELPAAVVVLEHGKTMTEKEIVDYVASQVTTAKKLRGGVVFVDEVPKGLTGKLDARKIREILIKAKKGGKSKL
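Biochemical qHTS of compounds, final roughly 60 µM downward over six points, against 10 nM purified firefly luciferase using Km concentrations of substrates (10 uM D-luciferin, 10 uM ATP) in Tris acetate pH 7.5 buffer; luminescence output.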
An asterisk follows results filed as active; ? = inconclusive; nt = not tested or not shown; [ ] = dose if it differs, or a comment. This is a sample that favours compounds with a hit; in the whole collection about 7.4% have one here. The call rests on the fitted dose curve; in most records, active means well fitted curve in the direction sought with a large enough effect; inconclusive means small, poorly fitted or top-dose-only effect, or another doubt; inactive means no such curve, though single readings can be large; an effect the other way counts as inactive or inconclusive. Potency means the concentration at half of the fitted maximal effect.

SMILES	KinaseGlo FLuc	Rab9 promoter act	ELG1 genotox	NPC1 promoter act	SMN2 splice up	FLuc modulator
Cc1oc(C(C)(C)C)cc1C(=O)Nc1cccc(/C=C/C(=O)O)c1	-2%	-19%	10%	-3%	0%	12µM*
Nc1ccc(C(=O)Nc2cccc(N)c2)cc1	nt	?	17%	?	nt	21µM*
CCN(CC)[C@@H](C)CN1c2ccccc2Sc2ccccc21	-6%[17.1 µM]	nt	nt	nt	-16%[20.6 µM]	nt
Cc1ccc2nc(NC(=O)c3ccc(N4C(=O)CCC4=O)cc3)sc2c1	-1%	16%	3%	8%	16%	?
Cc1cccc(CSc2cn(CC(=O)N3CCCC3)c3ccccc23)c1	nt	nt	nt	nt	nt	15µM*
COc1cccc(/C=N/NC(=O)CN2CC(c3ccccc3)CC2=O)c1O (configuration not stated)	-1%	-19%	4%	-8%	-48%	12µM*
CCc1nnc(NC(=O)CSc2nc(-c3ccc(F)cc3)cc(-c3ccccc3)c2C#N)s1	nt	-1%	5%	-2%	nt	?
CCN(CCCNC(=O)c1cc2cc3ccc(OC)cc3nc2s1)c1ccccc1	nt	-5%	nt	-3%	12%	-2%
CCOc1ccccc1NC=C1C(=O)OC(C)(C)OC1=O	-3%	2%	-1%	17%	-4%	?
CCC(C)c1ccc(O)c(NC(=O)c2cccnc2)c1 (configuration not stated)	-1%	1%	-3%	-1%	-3%	-2%
Cc1ccc(C)n1-c1ccc(NC(=O)c2ccccc2)cc1	-2%	?	?	28%	11µM*	8.5µM*
CCOc1ccc(-n2nc3ccc(NC(=O)CC)cc3n2)cc1	nt	?	17%	?	nt	2.7µM*
O=C(NCCc1ccccc1)c1ccc(CSc2nc3ccncc3n2Cc2ccc(F)cc2)cc1	nt	nt	nt	nt	15%	-2%
Nc1nccc(/C=C/c2c(F)cccc2Cl)n1	-3%	?	?	23%	?	24µM*
COc1ccc(C)c2sc(=NC(=O)c3ccc(C(C)=O)cc3)n(C)c12	nt	0.5µM*	?	0.56µM*	nt	0.67µM*
COc1ccc(-c2nc3ccccc3o2)cc1NC(=O)c1ccc(-c2cccc(Cl)c2C)o1	nt	nt	nt	nt	-3%	6%
CC(Sc1nncn1C)C(=O)Nc1nnc(-c2ccccc2)s1 (configuration not stated)	1%	?	16µM*	?	14µM*	15µM*
Cc1ccc(NC(=O)O/N=C/c2c(C)nn(C(C)(C)C)c2C)cc1Cl	nt	-44%	-12%	-35%	nt	0.13µM*
COc1ccc(-c2cc(C(=O)Oc3ccc(Br)cc3)c3ccccc3n2)cc1	nt	nt	nt	nt	11%	?
COc1ccc(-c2cc(C(=O)N3CCCCC3C)no2)cc1OC (configuration not stated)	nt	nt	nt	nt	8%	-15%
CCC(=O)Oc1ccc2c(c1)O/C(=C\c1ccco1)C2=O	nt	12%	9%	1%	nt	3.4µM*
CN(C(=O)c1ccno1)c1nnc(-c2ccccn2)s1	-5%	5%	14%	12%	-1%	15µM*
O=C(CNc1ccc(F)cc1Cl)Nc1cccc(S(=O)(=O)N2CCCCC2)c1	nt	-3%	-4%	-5%	nt	11µM*
COCC1=C2c3ccccc3[C@H](C[N+](=O)[O-])C(C(=O)OC)(C(=O)OC)C[C@@H]2n2c(=O)n(-c3ccccc3)c(=O)n2C1	0%	nt	nt	nt	12%	nt
c1ccc(OCCCCn2cnc3ccccc32)cc1	-1%	-4%	11%	-3%	-41%	-18%
SMILES	KinaseGlo FLuc	Rab9 promoter act	ELG1 genotox	NPC1 promoter act	SMN2 splice up	FLuc modulator
CC[C@H](C)[C@H]1O[C@]2(CC[C@@H]1C)C[C@@H]1C[C@@H](C/C=C(\C)[C@H](O[C@@H]3C[C@H](OC)[C@H](O[C@@H]4C[C@H](OC)[C@@H](O)[C@H](C)O4)[C@H](C)O3)[C@@H](C)/C=C/C=C3\CO[C@@H]4[C@H](O)C(C)=C[C@@H](C(=O)O1)[C@]34O)O2	nt	nt	nt	nt	-101%	nt
COc1ccc(/C=C/c2nnc(NC(=O)COc3ccccc3)s2)cc1	nt	-1%	-1%	4%	nt	-3%
COc1ccc2oc(C(=O)OC/C(O)=C(\C#N)c3nc4ccccc4[nH]3)c(C)c2c1	nt	-2%	15%	-2%	nt	2%
O=C(Nc1nccs1)c1ccc(-c2ccc([N+](=O)[O-])cc2)o1	-5%	1.4µM*	?	1.8µM*	13µM*	6µM*
O=C1c2ccccc2NC(c2ccccc2Cl)N1N=C1CCCCCC1 (configuration not stated)	-6%	-1%	?	-2%	-7%[1.84 µM]	12µM*
COc1ccc2c(c1)O[C@H](c1ccc3c(c1)OCO3)[C@@H](OC(=O)NS(=O)(=O)c1ccc(C)cc1)C2=O	-3%	nt	nt	nt	12%	nt
Cc1oc(C(C)(C)C)cc1C(=O)Nc1ccc2c(c1)OCCO2	1%	nt	nt	nt	30%	12µM*
N/C(=N\OC(=O)c1cccc(Cl)c1)c1ccccn1	-29%	3.2µM*	?	3.2µM*	14µM*	0.6µM*
O=C(N/N=C\c1ccc(Oc2ccccc2)cc1)c1csnn1	-9%	2.2µM*	?	3.5µM*	16µM*	2.7µM*
CCOC(=O)Cc1csc(NC(=O)c2ccc(Br)o2)n1	1%	1%	7%	-2%	-4%	?
COc1ccc(OC)c(/C(C)=N/Nc2ccc(C(=O)O)cc2)c1	nt	14%	?	3%	nt	-2%
Cc1ccc(SCC(=O)N2N=CCC2c2ccccc2)cc1 (configuration not stated)	2%	21%	7%	-5%	-3%	?
CC(C)(C)c1csc(NC(=O)c2ccc3nccnc3c2)n1	0%	3.5µM*	8%	2.5µM*	14%	8.5µM*
CN(C)c1cc2c(c(N(C)C)c1)C(=O)c1ccccc1C2=O	11µM*	?	3%	27%	-13%	?
Cc1cc(C)cc(C(=O)Nc2nc3ccccc3[nH]2)c1	nt	?	?	2.5µM*	nt	11µM*
c1cncc(Nc2nc(-c3cccs3)cs2)c1	-1%	3.2µM*	9.2µM*	?	11µM*	19µM*
C=C1C=C(C(F)F)n2ncc(C(=O)NCc3ccccc3Cl)c2N1	nt	nt	nt	nt	nt	-1%
O=C(COC(=O)c1cccs1)NCc1ccc2c(c1)OCO2	-7%	-1%	-2%	4%	-1%	?
Cc1ccccc1/C=N/Nc1ccc(Cl)nn1	0%	16%	0%	11%	-2%	-7%
O=C(OCC(=O)N1CCOCC1)c1ccccc1Cc1ccccc1	-17%	3.2µM*	13µM*	1.6µM*	11µM*	9.5µM*
O=C1CCC(/C=C/c2ccccc2)=NN1	-6%	9%	16%	-15%	11%	-13%
CCC1CN(C(=O)N2CCC(C(=O)N3CCN(c4ccccc4F)CC3)CC2)c2ccccc2O1 (configuration not stated)	nt	nt	nt	nt	nt	-12%
CCc1cnc2c(c1SCC(=O)NCc1ccc(F)cc1)c(=O)n(C)c(=O)n2C	nt	nt	nt	nt	nt	-7%
Oc1ccccc1-c1ccn[nH]1	nt	nt	3%	nt	nt	nt
O=C(Nc1nc2ccc(Cl)cc2s1)c1ccco1	13%	1.3µM*	?	0.63µM*	3.2µM*	1.7µM*
NC(=O)Nc1ccc(C(=O)OCC(=O)Nc2sccc2C(N)=O)cc1	nt	1%	1%	-7%	nt	?
